Drawing on PubChem BioAssay AID652192 (Johns Hopkins Ion Channel Center, 2013), this text covers outcome for 32 molecules.

Results with a measured potency or affinity are listed apart. Calls of active or inactive are those of the source.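 The calls were made as follows: active = peak inhibition of the KCNQ2 potassium channel over 30% at some tested dose, with a fitted dose response curve; inactive = no inhibition at any dose, or no curve fitted.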

Chain of Potassium voltage-gated channel subfamily KQT member 2 (Rattus norvegicus) (O88943 whole entry, looked up): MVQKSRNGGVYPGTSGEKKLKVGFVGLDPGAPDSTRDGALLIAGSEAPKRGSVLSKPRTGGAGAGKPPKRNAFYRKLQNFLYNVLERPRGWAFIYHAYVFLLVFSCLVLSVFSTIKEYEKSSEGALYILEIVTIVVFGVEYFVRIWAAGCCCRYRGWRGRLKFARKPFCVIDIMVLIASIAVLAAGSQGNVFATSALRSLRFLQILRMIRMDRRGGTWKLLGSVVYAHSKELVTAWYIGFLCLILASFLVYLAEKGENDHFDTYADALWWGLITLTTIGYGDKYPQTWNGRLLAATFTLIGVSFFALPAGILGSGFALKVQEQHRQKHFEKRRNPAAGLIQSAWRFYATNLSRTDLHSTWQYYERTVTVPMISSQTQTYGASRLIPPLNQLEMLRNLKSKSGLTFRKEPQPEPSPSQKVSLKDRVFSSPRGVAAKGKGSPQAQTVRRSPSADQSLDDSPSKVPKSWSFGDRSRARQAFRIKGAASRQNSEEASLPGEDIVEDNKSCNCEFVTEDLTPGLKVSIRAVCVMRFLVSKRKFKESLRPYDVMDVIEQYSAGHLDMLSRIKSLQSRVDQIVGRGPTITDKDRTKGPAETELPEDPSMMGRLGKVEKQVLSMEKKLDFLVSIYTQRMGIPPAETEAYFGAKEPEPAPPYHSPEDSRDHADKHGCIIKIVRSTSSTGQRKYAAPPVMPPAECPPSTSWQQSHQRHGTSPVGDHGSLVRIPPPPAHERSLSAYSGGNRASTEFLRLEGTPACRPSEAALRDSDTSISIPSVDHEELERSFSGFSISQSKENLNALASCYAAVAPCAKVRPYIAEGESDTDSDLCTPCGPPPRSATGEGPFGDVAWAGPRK

This assay has as its target Potassium voltage-gated channel subfamily KQT member 2 (Rattus norvegicus) (UniProt O88943). In words: block of rat KCNQ2 potassium channel – cell-based, FluxOR thallium flux, concentration-response, selectivity assay for TASK1 inhibitor project, SAR follow-up (AID 652192). Conditions: KCNQ2 cell line, FluxOR thallium flux fluorescence; series mostly up to 30 µM.
As for `Cc1ccc(C(=O)Nc2cccc(NC(=O)c3ccccc3)c2)cc1`, the molecule was called inactive.

For `O=C(Nc1cccc(NC(=O)c2ccc(C(F)(F)F)cc2)c1)c1ccccc1`, the molecule was called inactive.

For the molecule `Cc1cccc(C(=O)Nc2cccc(NC(=O)c3cccc(F)c3)c2)c1`, the outcome was inactive.

On to `Cc1cccc(C(=O)Nc2cccc(NC(=O)c3ccc(Cl)cc3)c2)c1`, for which the outcome was inactive.

Consider `COc1ccccc1C(=O)Nc1cccc(NC(=O)c2ccccc2)c1`, for which the molecule was classed as inactive.

Take `CCOc1ccccc1C(=O)Nc1cccc(NC(=O)C2CCCC2)c1`: the molecule was called inactive.

With `CCOc1ccccc1NC(=O)c1cccc(NC(=O)C2CC2)c1`, the molecule was called inactive.

On to `Cc1cccc(C(=O)Nc2cccc(NC(=O)C3CCCCC3)c2)c1`, for which the molecule was called inactive.

In the case of `Cc1cccc(C(=O)Nc2cccc(NC(=O)c3ccco3)c2)c1`, the call was inactive.

Turning to `CCOc1ccccc1NC(=O)c1cccc(NC(=O)CC2CCCC2)c1`, the outcome was inactive.

`COc1ccccc1C(=O)Nc1cccc(NC(=O)c2ccccc2C)c1`: the result was inactive.

Turning to `COc1ccccc1NC(=O)c1cccc(NC(=O)C2CCCCC2)c1`, the molecule was called inactive.

Take `CC(C)Oc1ccccc1C(=O)Nc1cccc(NC(=O)c2ccccc2OC(F)(F)F)c1`: the molecule was called inactive.

`CCOc1ccccc1NC(=O)c1cccc(NC(=O)c2ccc(Cl)cc2)c1`: the call was inactive.

With `COc1ccc(CC(=O)NCc2ccccc2-c2ccccc2C(=O)NCc2ccc(F)cc2F)cc1`, the outcome was inactive.

Turning to `Cc1cccc(S(=O)(=O)Nc2cccc(NC(=O)c3ccccc3)c2)c1`, the call was inactive.

In the case of `Cc1cccc(C(=O)Nc2cccc(NC(=O)c3cccc(Cl)c3)c2)c1`, the outcome was inactive.

Turning to `CCOc1ccccc1NC(=O)c1cccc(NC(=O)C2CCCCC2)c1`, the call was inactive.

For the molecule `COc1cccc(C(=O)Nc2cccc(NC(=O)c3ccccc3)c2)c1`, the outcome was inactive.

For the molecule `COc1ccccc1C(=O)Nc1cc(NC(=O)c2cccc(C)c2)ccc1F`, the outcome was inactive.

Regarding `COc1c(F)cccc1C(=O)Nc1cccc(NC(=O)c2cccc(C)c2)c1`, the call was inactive.

Consider `CCOc1ccccc1NC(=O)c1cccc(NC(=O)c2cccc(Cl)c2)c1`, for which the molecule was classed as inactive.

As to `O=C(Nc1cccc(NC(=O)c2cccc(C(F)(F)F)c2)c1)c1ccccc1`, the outcome was inactive.

On to `CCOc1ccccc1NC(=O)c1cccc(NC(=O)c2ccccc2Cl)c1`, for which the result was inactive.

Consider `CCOc1ccccc1NC(=O)c1cccc(NC(=O)C(C)(C)C)c1`, for which the result was inactive.

`O=C(Nc1cccc(NC(=O)c2cccc(F)c2)c1)c1ccccc1`: the molecule was classed as inactive.

Regarding `CCOc1ccccc1NC(=O)c1cccc(C(=O)NC2CCCC2)c1`, the call was inactive.

`Cc1cccc(C(=O)Nc2cccc(NC(=O)c3ccccc3OC(F)(F)F)c2)c1`: the call was inactive.

As to `Cc1cccc(C(=O)Nc2cccc(NC(=O)c3ccccc3C(F)(F)F)c2)c1`, the molecule was called inactive.

On to `CCOc1ccccc1C(=O)Nc1cccc(NC(=O)c2ccccc2C(F)(F)F)c1`, for which the molecule was called inactive.

On to `COc1ccc(C(=O)Nc2cccc(NC(=O)c3ccccc3)c2)cc1`, for which the call was inactive.

Take `COc1ccccc1NC(=O)c1cccc(NC(=O)c2ccccc2)c1`: the call was inactive.
